AmpC inh det: inhibitors of E. coli AmpC beta-lactamase with detergent; P00811; purified AmpC, nitrocefin hydrolysis with detergent; Potency, µM (highest dose often 28.7 µM), without a hit: at the highest dose activity change, negative = inhibition; 71,000 compounds, 0.09% hits; AID 584; active means well fitted curve in the direction sought with a large enough effect; inconclusive means small, poorly fitted or top-dose-only effect; further: on the % scale 0 is the no-effect control and ±100 the full control effect
Target sequence (P00811 whole entry, looked up): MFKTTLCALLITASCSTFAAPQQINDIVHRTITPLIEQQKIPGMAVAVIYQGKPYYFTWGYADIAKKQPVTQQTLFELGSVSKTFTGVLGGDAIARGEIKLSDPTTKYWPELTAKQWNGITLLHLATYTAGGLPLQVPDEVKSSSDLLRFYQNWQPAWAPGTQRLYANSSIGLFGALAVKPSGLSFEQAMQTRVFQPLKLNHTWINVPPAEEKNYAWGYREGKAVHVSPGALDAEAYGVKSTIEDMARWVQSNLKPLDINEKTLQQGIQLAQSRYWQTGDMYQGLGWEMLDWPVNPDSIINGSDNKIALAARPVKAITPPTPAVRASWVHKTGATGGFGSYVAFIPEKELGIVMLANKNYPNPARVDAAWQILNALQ
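E. coli AmpC (5.3 nM) in 20 mM phosphate pH 7.0 with 0.01% Triton X-100, preincubated 15 min RT with compound; nitrocefin (2 uL of 800 uM stock) hydrolysis followed by 480 nm absorbance every 20 s over 4 min.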
SmPrx2 inh: blocks S. mansoni peroxiredoxin 2 enzymatic activity | S. mansoni Prx2 activity coupled to TGR/GSH (TGR is thioredoxin glutathione reductase), NADPH fluorescence loss, qHTS | Potency, µM | 65,000 compounds, 0.07% hits | AID 448
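Purified S. mansoni TGR and Prx2 in pH 7.4 phosphate buffer with EDTA and Tween-20 were preincubated with compounds for 15 min. Further NADPH/GSH was added, then a 2.5 mM H2O2 aliquot initiated turnover, followed kinetically by NADPH fluorescence.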
LT uptake inh: anthrax lethal toxin internalization inhibition; 70,000 compounds, 0.67% hits; Potency, µM (top dose mostly 40 µM), for the others: at the top dose activity change, negative = inhibition, most hits filed as inhibitors; Cells, anthrax lethal toxin internalization, FRET ratio (460/530); AID 912; further: on the % scale 0 is the no-effect control and ±100 the full control effect; nearly all actives have a fitted effect of over 50% in size
AmpC nodet inh: blocks E. coli AmpC beta-lactamase in absence of detergent; Potency, µM (top dose mostly 28.7 µM), for inactives: at the top dose activity change, negative = inhibition; AmpC nitrocefin hydrolysis, absorbance 480 nm, no detergent; AID 585; 71,000 compounds, 1.8% hits; further: % of control where 0% means no effect
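AmpC, 20 mM phosphate pH 7.0; 15 min cpd preinc, RT; start with nitrocefin (800 uM stock); A480 kinetic read, 20 s intervals, 4 min. No-enzyme wells = negative control.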
The depositor's hits bear a star; [ ] = another dose, or the depositor's remark. Rows were chosen to be rich in hits. Some 2.6% of all compounds tested hit in one or more screens of this group. Unless noted, the call rests on the fitted dose curve. Potency means the concentration at half of the fitted maximal effect.

Cn1c(=O)n(CC(=O)Nc2ccc(F)cc2)c2ccccc21 was read as AmpC inh det -6%, SmPrx2 inh >57, LT uptake inh -8% and AmpC nodet inh 2%.
Screening CNC(=O)[C@@H]1O[C@@H](n2cnc3c(N)ncnc32)[C@@H](O)[C@H]1O returned AmpC inh det 0%, SmPrx2 inh >57, LT uptake inh 5% and AmpC nodet inh 7%.
`COc1cc([C@@H](O)CO)ccc1OS(=O)(=O)O` gave AmpC inh det -2%, SmPrx2 inh >57, LT uptake inh -2% and AmpC nodet inh -7%.
Cc1ccc2[nH]c(=O)c(CN(CCc3ccccc3)C(c3nnnn3Cc3ccco3)C(C)C)cc2c1 (configuration not stated) was read as AmpC inh det 6%, SmPrx2 inh >57, LT uptake inh inconclusive and AmpC nodet inh 5µM*.
`CC(NC(=O)CCNS(=O)(=O)c1ccc2c(c1)c(=O)n(C)c(=O)n2C)c1ccccc1` (configuration not stated) gave AmpC inh det 4%, SmPrx2 inh >57, LT uptake inh -22% and AmpC nodet inh 9%.
CCCC[C@@H]1C[C@H]1C(NP(=O)(c1ccccc1)c1ccccc1)c1ccc(Cl)cc1 (some centres not stated) was read as AmpC inh det -6%, SmPrx2 inh >57, LT uptake inh -22% and AmpC nodet inh 21%.
Screening Fc1ccc(OCc2nc(-c3ccc(Br)o3)no2)c(F)c1 returned AmpC inh det 10%, SmPrx2 inh >57, LT uptake inh inconclusive and AmpC nodet inh 2.5µM*[single pt active].
`CC(C)(C)NC(=O)C1CCCN(S(=O)(=O)c2cccc3cccnc23)C1` (configuration not stated) gave AmpC inh det 12%, SmPrx2 inh >57, LT uptake inh -6% and AmpC nodet inh 4µM*[single pt active].
`Clc1ccc(-n2nnnc2Sc2ncnc3sccc23)cc1` gave AmpC inh det -5%, SmPrx2 inh inconclusive, LT uptake inh 6.3µM* and AmpC nodet inh -8%.
For O=c1ccn([C@@H]2O[C@@H](COP(=O)(O)OP(=O)(O)O)[C@H](O)[C@@H]2O)c(=O)[nH]1 the results were AmpC inh det -4%, SmPrx2 inh >57, LT uptake inh -12% and AmpC nodet inh -2%.
O=C1C[C@@H]2OCC=C3CN4CC[C@]56c7ccccc7N1[C@H]5[C@@H]2[C@H]3C[C@@H]46 was read as AmpC inh det 0%, SmPrx2 inh >57, LT uptake inh -6% and AmpC nodet inh -9%.
`FC(F)(F)c1cc(NC(=S)N2c3ccccc3-n3cccc3[C@H]2c2cccnc2)cc(C(F)(F)F)c1` gave AmpC inh det -4%[5.75 µM], SmPrx2 inh >57, LT uptake inh -7%[8 µM] and AmpC nodet inh 7%[5.75 µM].
Cc1c(O)ccc(C(=O)COc2ccccc2F)c1O was read as AmpC inh det 6%, SmPrx2 inh >57, LT uptake inh 10µM* and AmpC nodet inh -9%.
For Brc1ccc(-c2nnc3sc(CNCc4ccc5c(c4)OCO5)cn23)cc1 the results were AmpC inh det 8%, SmPrx2 inh >57, LT uptake inh -10% and AmpC nodet inh 4µM*[single pt active].
For Cc1cc(NC(=O)c2cccc(COc3ccc(Br)cc3)c2)no1 the results were AmpC inh det 29%, SmPrx2 inh >57, LT uptake inh inconclusive and AmpC nodet inh 4µM*[single pt active].
`CCCCN(C)CCCNC(=O)CC1Oc2ccccc2NC1=O` (configuration not stated) gave AmpC inh det 13%, SmPrx2 inh >57, LT uptake inh 1% and AmpC nodet inh 4µM*[single pt active].
Screening CCOC(=O)C1CCCN(c2c(NCC3CCCN3CC)c(=O)c2=O)C1 (configuration not stated) returned AmpC inh det 11%, SmPrx2 inh >57, LT uptake inh -11% and AmpC nodet inh 4µM*[single pt active].
CC(=O)N1CSCC1C(=O)N1CCN(c2ccc(N3CCOCC3)nn2)CC1 (configuration not stated) was read as AmpC inh det 12%, LT uptake inh 4% and AmpC nodet inh 2µM*[single pt active].
For c1ccc(C2CO2)cc1 (configuration not stated) the results were AmpC inh det 9%, LT uptake inh -8% and AmpC nodet inh -24%.
Screening O=C1C2C3C=CC(C3)C2C(=O)N1CCCCN1C(=O)C2C3C=CC(C3)C2C1=O (configuration not stated) returned AmpC inh det -3%, SmPrx2 inh >57, LT uptake inh -2% and AmpC nodet inh 1%.
For C[C@H](N)c1cccc(Cl)c1Cl the results were AmpC inh det -4%, SmPrx2 inh >57, LT uptake inh -4% and AmpC nodet inh 3%.
For COc1ccc(C)cc1NC(=O)c1nnn(Cc2cc(C)ccc2C)c1N the results were AmpC inh det 11%, LT uptake inh -8% and AmpC nodet inh 4µM*[single pt active].
For CCCCN(CC)S(=O)(=O)c1ccc(C(=O)Nc2nnc(-c3ccccc3Cl)o2)cc1 the results were AmpC inh det -1%, SmPrx2 inh >57, LT uptake inh 11% and AmpC nodet inh 6.3µM*.
CCN1CCN(CCC(=O)Nc2ccccc2OC)CC1 was read as AmpC inh det -5%, SmPrx2 inh >57, LT uptake inh -12% and AmpC nodet inh -3%.
For CS/C(=N\S(=O)(=O)c1cccs1)NC(=O)CSc1nc2ccccc2s1 the results were AmpC inh det -4%, SmPrx2 inh >57, LT uptake inh inconclusive and AmpC nodet inh 13µM*.
Cc1ccc2c(c1)NC(=O)C(CC(=O)NCCCN1CCCCC1C)O2 (configuration not stated) was read as AmpC inh det 10%, SmPrx2 inh >57, LT uptake inh -12% and AmpC nodet inh 25%.
COc1cc2c(cc1OC)[C@]13CCN4CC5=CCO[C@@H]6CC(=O)N2[C@@H]1[C@H]6[C@@H]5C[C@H]43 was read as AmpC inh det -2%, SmPrx2 inh >57, LT uptake inh inconclusive and AmpC nodet inh -7%.
For CCCCn1c(NCCO)nc2ccccc21 the results were AmpC inh det 7%, SmPrx2 inh >57, LT uptake inh 1% and AmpC nodet inh 3.2µM*[single pt active].
`O=C(Nc1ccc2c(c1)OCCO2)c1ccco1` gave AmpC inh det 9%, SmPrx2 inh >57, LT uptake inh 10µM* and AmpC nodet inh 3%.
C/C(=N\NC(=O)c1ccncc1)c1ccc2ccccc2c1O was read as AmpC inh det -4%[5.75 µM], SmPrx2 inh >57, LT uptake inh -10%[8 µM] and AmpC nodet inh 11%[5.75 µM].
CC(C)c1cccc2c([Si](C)(C)C)c3c(nc12)-c1cccc(=O)n1C3 was read as AmpC inh det -8%, SmPrx2 inh >57, LT uptake inh inconclusive and AmpC nodet inh 217%.
Screening O=C(O)CCCC[C@@H]1SC[C@H]2NC(=O)N[C@H]12 returned AmpC inh det -1%, SmPrx2 inh >57, LT uptake inh inconclusive and AmpC nodet inh 11%.

Screening results as filed in PubChem.
